In the supplement of paper PMC3484114:
± gives the standard deviation.

System: OVCAR-3-derived ovarian cancer stem-like cells (spheroids)
Test: cell growth relative to untreated control; higher = more growth (less inhibition)
Details: 2.29 µM; 96 h
Summary of the method: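 Percent growth was calculated against untreated wells once blanks were subtracted and Grubbs outliers removed. The cells were OVCAR-3 spheroid-derived stem-like cells, trypsinized and plated at 50,000 cells/mL in stem cell medium on ultra-low attachment 96-well plates for a 24 h preincubation. They were then exposed to compounds at 2.29 uM for 96 h at 37°C, 5% CO2, in 4 replicate wells, and viability was measured by TOX8 resazurin fluorescence (ex 560/em 590 nm) after 4 h.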

Compared with `Nc1ccc2cc3ccc(N)cc3nc2c1`, `O=c1ccc2ccc(CBr)cc2o1` is higher in cell growth: 25.8 ± 6.4% for the first, 84.2 ± 21% for the second.

`CCCCS(=N)(=O)CCC(N)C(=O)O` (centres undefined) and `CCCCCCCCCCSCC(CO)NC(=O)/C=C/c1c(C)[nH]c(=O)[nH]c1=O` (centres undefined) are within error of each other in cell growth: 86.6 ± 8.1% for the first, 107 ± 23% for the second.

`Cc1cc(O)c(/C=N/C(N)=S)c(=O)o1` and `Nc1cc2[nH]cnc2c(=O)[nH]1` are within error of each other in cell growth: 92.5 ± 14% for the first, 77.1 ± 7.5% for the second.

`CN(Cc1cnc2nc(N)nc(N)c2n1)c1ccc(C(=O)N[C@@H](CCC(=O)O)C(=O)O)cc1` and `C[C@H](CSC(=O)c1ccccc1)C(=O)N1c2ccccc2C[C@H]1C(=O)O` are within error of each other in cell growth: 96.7 ± 31% for the first, 90.9 ± 9.5% for the second.

`Oc1ccc2ccccc2c1N=Nc1cccc2ccccc12` and `O=C1c2ccccc2-c2c1c1ccccc1c(=O)n2Cc1ccccc1` are within error of each other in cell growth: 82.9 ± 12% for the first, 86.2 ± 51% for the second.

Compared with `Nc1ccn([C@@H]2C=C(CO)[C@@H](O)[C@H]2O)c(=O)n1`, `Nc1nc(=S)c2ncn([C@@H]3C[C@H](O)[C@@H](CO)O3)c2[nH]1` is higher in cell growth: 44.8 ± 5.1% for the first, 110 ± 13% for the second.

Compared with `O=C1NC(c2cccc3ccccc23)Nc2ccc(Cl)cc21` (centres undefined), `Cc1ccc(C2NC(=O)c3ccccc3N2)s1` (centres undefined) is lower in cell growth: 99.5 ± 9.1% for the first, 60.4 ± 16% for the second.

First: CCN1C=C/C(=C\C=C\c2cc[n+](CC)c3ccccc23)c2ccccc21
Second: CN(C)CCCN1c2ccccc2Sc2ccc3ccccc3c21
The cell growth of the first is lower: 22.2 ± 4.2% for the first, 117 ± 58% for the second.

`O=C(O)c1ccc(NC(c2ccccc2)c2ccc3cccnc3c2O)cc1` (centres undefined) and `O=C1c2ccccc2C(=O)c2nc(-c3ccccc3)c(-c3ccccc3)nc21` are within error of each other in cell growth: 89.7 ± 46% for the first, 137 ± 51% for the second.

`CCOC(=O)/C(=C/c1ccc(N(C)C)cc1)N(CC)CC` and `CCN(CC)CC(C)(C)C(=O)/C=C/c1ccc(C)cc1` are within error of each other in cell growth: 85 ± 9.3% for the first, 80.7 ± 22% for the second.

Compared with `Cc1ccc(/C=C2\CNC/C(=C\c3ccc(C)cc3)C2=O)cc1`, `CN(C)c1ccc(/C=C2\Cc3ccccc3C2=O)cc1Br` is higher in cell growth: 44.5 ± 10% for the first, 169 ± 23% for the second.

Compared with `CC(C)C1=CC2=CC[C@@H]3[C@](C)(CCC[C@@]3(C)C(=O)O)[C@H]2CC1`, `CC1(C)C(O)OC(O)C1(C)C` (centres undefined) is lower in cell growth: 114 ± 10% for the first, 9.3 ± 2% for the second.

Going from `Cc1c(N=Cc2ccc(N(CCC#N)CCC#N)cc2)c(=O)n(-c2ccccc2)n1C` to `N#CC(C#N)=Cc1cccc(Oc2ccccc2)c1`, the cell growth falls from 133 ± 36% to 74.1 ± 8%.

`CN1C(Cl)=NS(=O)(=O)c2ccccc21` and `COC1=C(N)C(=O)c2nc(C)ccc2C1=O` are within error of each other in cell growth: 99.9 ± 12% for the first, 125 ± 79% for the second.

Compared with `COc1cc(-c2cc(=O)c3c(OC)c(OC)c(OC)c(OC)c3o2)cc(OC)c1OC`, `CCN(CC)CCCC(C)Nc1c2ccc(Cl)cc2nc2ccc(OC)cc12` (centres undefined) is lower in cell growth: 79 ± 21% for the first, 37.6 ± 6.1% for the second.

`O=C(Nc1cccc(C(F)(F)F)c1)C(=O)C(C(=O)c1ccc(Cl)c(Cl)c1)C1OC(=O)c2ccccc21` (centres undefined) and `Cc1ccc2[c](c1)[Sn]([c]1ccccc1)([c]1ccccc1)[c]1cc(C)ccc1N2C` are within error of each other in cell growth: 102 ± 20% for the first, 87.8 ± 12% for the second.

`COc1nc(C(Cl)(Cl)Cl)c(Cl)c(OC)c1Cl` and `CCOC(=O)CCn1ncc(Cl)c(Cl)c1=O` are within error of each other in cell growth: 112 ± 17% for the first, 74.8 ± 21% for the second.

First: S=C1Nc2cnc3ccccc3c2SC1c1ccccc1 (centres undefined)
Second: CC1=NN(C(=O)c2ccncc2)C(=O)C1N=Nc1ccc(F)cc1 (centres undefined)
The cell growth of the first is lower: 9.8 ± 3.9% for the first, 146 ± 33% for the second.

`CNc1nc(N(C)C)nc(N(C)C)n1` and `Cn1cnc([N+](=O)[O-])c1Sc1nnc(-c2cccnc2)n1C` are within error of each other in cell growth: 89.9 ± 20% for the first, 151 ± 61% for the second.

`Cc1ccc(Nc2nc(C)c(C(/C=C/c3ccc(/C=C/C(=N\NC(=O)C[n+]4ccccc4)c4sc(Nc5ccc(C)cc5[N+](=O)[O-])nc4C)cc3)=N/NC(=O)C[n+]3ccccc3)s2)c([N+](=O)[O-])c1` was tested, and the cell growth was 110 ± 11%.
